Experimental findings from the supplement of paper PMC10412459 are described below.

This assay relates to K562 SF3B1 K700E vs K562 SF3B1 WT. The assay can be described thus: surviving fraction ratio K562 SF3B1 K700E / K562 SF3B1 WT (each relative to DMSO); higher = less selective killing of SF3B1 K700E cells. To be noted: 5 days. How it is done: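 Drug-sensitivity screen of an in-house 80-compound library in isogenic K562 SF3B1 K700E versus SF3B1 WT cells. 250 cells/well in 384-well plates were exposed 24 h after seeding to 0.5-1000 nM compound for 5 days, and viability was read by CellTiter-Glo. Surviving fraction is relative to DMSO, and the value is the ratio of surviving fraction in K700E to WT cells; the paper calls ratio <0.6 with P<0.01 selective.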

For `CNCc1ccc(-c2[nH]c3cc(F)cc4c3c2CCNC4=O)cc1`, the “surviving fraction ratio K562 SF3B1 K700E / K562 SF3B1 WT” value was determined as 0.834 (0.5nM); 0.856 (1nM); 0.825 (5nM); 0.831 (10nM); 0.897 (50nM); 0.794 (100nM). The “surviving fraction ratio K562 SF3B1 K700E / K562 SF3B1 WT” value runs as follows: (500nM) 0.847; (1000nM) 0.711.
As for `C=CCNC1=C2C[C@@H](C)C[C@H](OC)[C@H](O)[C@@H](C)/C=C(\C)[C@H](OC(N)=O)[C@@H](OC)/C=C\C=C(/C)C(=O)NC(=CC1=O)C2=O`, the “surviving fraction ratio K562 SF3B1 K700E / K562 SF3B1 WT” value was determined as 1.01 (0.5nM); 0.993 (1nM); 0.811 (5nM); 0.776 (10nM); 0.41 (50nM); 1.81 (100nM). Besides, the “surviving fraction ratio K562 SF3B1 K700E / K562 SF3B1 WT” value reads like this: (500nM) 1.31; (1000nM) 1.24.
Consider `Cc1nc(Nc2n[nH]c3c2CN(C(=O)N[C@H](CN(C)C)c2ccccc2)C3(C)C)c2sccc2n1`, for which the “surviving fraction ratio K562 SF3B1 K700E / K562 SF3B1 WT” value turned out to be 0.912 (0.5nM); 0.858 (1nM); 1.09 (5nM); 1.34 (10nM); 1.76 (50nM); 1.69 (100nM). Also, the “surviving fraction ratio K562 SF3B1 K700E / K562 SF3B1 WT” value by setting is: (500nM) 1.98; (1000nM) 1.69.
With `COc1cc2ncnc(Nc3ccc(F)c(Cl)c3)c2cc1OCCCN1CCOCC1` [gefitinib], the “surviving fraction ratio K562 SF3B1 K700E / K562 SF3B1 WT” value reads like this: (0.5nM) 0.645; (1nM) 0.787; (5nM) 0.848; (10nM) 0.768; (50nM) 0.792; (100nM) 0.802. Moreover, the “surviving fraction ratio K562 SF3B1 K700E / K562 SF3B1 WT” value was 0.781 (500nM) and 0.907 (1000nM).
As to `Cc1nc(Nc2ncc(C(=O)Nc3c(C)cccc3Cl)s2)cc(N2CCN(CCO)CC2)n1` [dasatinib], the “surviving fraction ratio K562 SF3B1 K700E / K562 SF3B1 WT” value stood at 1.18 (0.5nM); 2.2 (1nM); 1.86 (5nM); 1.39 (10nM); 1.23 (50nM); 1.42 (100nM). Besides, the “surviving fraction ratio K562 SF3B1 K700E / K562 SF3B1 WT” value came out at 1.72 (500nM) and 1.65 (1000nM).
